Compound activity (PubChem BioAssay)
The entries come from a sample that favours hits as a whole.
VHR inh color: blocks the human dual specificity phosphatase VHR1; P51452; recombinant VHR phosphatase, colorimetric substrate read-out; inhibition, % at 20 µM; 50,000 tested, 0.7% active; in the data active = inhibition above about 60%
Target sequence (P51452 whole entry, looked up): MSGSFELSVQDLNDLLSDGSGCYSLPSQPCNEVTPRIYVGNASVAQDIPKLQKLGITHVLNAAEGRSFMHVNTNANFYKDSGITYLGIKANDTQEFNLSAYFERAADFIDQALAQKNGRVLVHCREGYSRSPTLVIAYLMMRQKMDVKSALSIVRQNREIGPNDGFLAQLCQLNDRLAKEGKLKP
Large screens that a line does not name were inactive.

Cc1cccc(NC(=O)C2C(c3ccccc3)C2(Cl)Cl)c1C (centres undefined)	none
O=S1(=O)CCC(Nc2ccccc2)C1 (centres undefined)	none
O=C1CSC2=NCN(c3cccc(Cl)c3)CN12	none
CCOc1ccccc1NC(=O)c1c(N)sc2c1CCCCC2	VHR inh color 75
COC(=O)c1ccc(NC(=O)c2cncc(Br)c2)cc1	none
O=C1NC(=S)N(c2cccc(Br)c2)C(=O)/C1=C/c1ccc(-c2ccc(C(=O)O)cc2)o1	none
CSCCC(C(=O)O)N1C(=O)/C(=C\c2ccc(-c3ccc([N+](=O)[O-])cc3)o2)SC1=S (centres undefined)	VHR inh color 80.8
COC(=O)C1=C(C)NC(=O)CC1c1ccc(Cl)c(Cl)c1 (centres undefined)	none
COc1ccc(NC(=O)c2ccc(Cl)c(Cl)c2)cc1OC	none
O=C(CCN1C(=O)c2ccccc2C1=O)NCc1ccncc1	none
Cc1ccc(N=C2NC(=O)/C(=C/c3cccc(O)c3)S2)cc1Cl	none
O=C(COc1ccc(Cl)cc1)Nc1ccccc1C(F)(F)F	none
CCCC1=NN2C(=N)/C(=C/c3ccccc3C)C(=O)N=C2S1	none
CCOC(=O)c1c(NC(=O)c2cccc(C)c2)sc(C(=O)Nc2ccccc2F)c1C	none
CCCOC(=O)c1ccc(NC(=O)c2cccc(OCc3ccccc3)c2)cc1	none
COc1cccc(-n2c(Cc3ccccc3)nc3ccccc3c2=O)c1	none
COc1ccc(-c2csc(Nc3ccccc3)n2)cc1	none
COc1ccc(N2C(=O)C=CC2=O)cc1	none
CCOC(=O)C1=NNC(C(=O)OCC)(C(=O)OCC)C1c1ccccc1 (centres undefined)	VHR inh color 101
O=C1NN(c2ccc(Cl)c(Cl)c2)C(=O)/C1=C/c1cccc(Br)c1	none
COc1ccc(/C=N/N=c2\sc3ccccc3n2C)c(OC)c1	VHR inh color 98
COCCNC(=O)CN(c1cccc([N+](=O)[O-])c1)S(=O)(=O)c1ccccc1	none
COc1ccc2c(c1C)CCC/C2=N\OC(=O)c1ccc([N+](=O)[O-])cc1	none
Cc1onc(-c2c(F)cccc2Cl)c1C(=O)Nc1ccc(Br)cc1	none
O=C(Nc1ccc2c(c1)ncn2-c1ccccc1)c1ccccc1	none
C1=C=CC(OCCOc2ccc(/C=N/n3cnnc3)cc2)=CC=1	none
Clc1cc2c(cc1CSc1nc3ncccc3[nH]1)OCO2	none
CC(C)(C)N=CC(C=NC(C)(C)C)[N+](=O)[O-] (centres undefined)	none
O=C1N=c2ccccc2=C1c1sc(Nc2cccc(O)c2)nc1O	none
CC1(C2CC2)NN=C(c2ccccc2)S1 (centres undefined)	none
COc1cccc(/C=C2/C(=O)NC(=O)N(c3cccc(C)c3)C2=O)c1O	VHR inh color 107.1
O=C(Nc1ccccc1C(=O)N1CCN(Cc2ccccc2)CC1)c1ccco1	none
COc1cc(/C=N/n2cnnc2)ccc1OCCOc1ccc(C(C)(C)C)cc1	none
Cc1cc(NS(=O)(=O)c2ccc(Nc3nc(-c4ccccn4)cs3)cc2)no1	none
Cc1nc(-c2ccccc2)sc1C(=O)Nc1cccc(-c2cn3ccccc3n2)c1	none
C(=N\n1cnnc1)/c1cccc(OCCOc2ccc(C3CCCCC3)cc2)c1	VHR inh color 103.5
COc1ccc(N2C(=O)CS(=O)(=O)C2c2ccc(Cl)cc2)cc1 (centres undefined)	none
CCOC(=O)C1=NNC(C(=O)c2ccccc2)C1c1ccccc1 (centres undefined)	none
CCCOc1ccc(C(=O)Nc2sc(CC)cc2C(=O)OCC)cc1	none
COc1cccc(OCCOc2ccc(/C=N/n3cnnc3)cc2)c1	VHR inh color 109.6
COc1cc(/C=c2/sc3nc4c(Br)c(C)c(C)cc4n3c2=O)ccc1OCC(=O)O	none
CCCc1ccc(OCC(=O)N/N=C\c2cc(OC)ccc2O)cc1	none
COc1ccccc1-n1c(/C=C/c2c[nH]c3ccccc23)nc2ccccc2c1=O	none
COc1cc(OC)c(C=Nc2ccccc2C(=O)Nc2ccccc2)cc1Br	none
CCOc1ccccc1NC(=O)c1cncc(Br)c1	none
Clc1ccccc1CSc1nnnn1-c1ccccc1	none
COc1ccc2c(c1)C(C)=CC(C)(C)N2C(=O)NC1CCCCC1	none
CCOc1ccc(N2C(=O)CC(N3CCC(C(N)=O)(N4CCCCC4)CC3)C2=O)cc1 (centres undefined)	none
COc1cccc2c1NC(c1cccc3ccccc13)C1CC=CC21 (centres undefined)	VHR inh color 88.3
Cc1ccccc1OCC(=O)O/N=C(\N)c1ccc(Cl)cc1	none
CC1(C)OC(=O)C(=Cc2ccc(I)o2)C(=O)O1	VHR inh color 86.8
O=C1C(=Cc2ccc(I)o2)C(=O)c2ccccc21	none
Cc1cc(=O)oc2cc(OCc3ccccc3)c(O)cc12	none
CCOc1ccc(N2C(=O)CC(N3CCC(C(N)=O)CC3)C2=O)cc1 (centres undefined)	none
CCOC(=O)c1c(-c2ccccc2)nn(-c2ccccc2)c1C	none
O=C1NN(c2ccccc2)C(=O)/C1=C/c1ccc(-c2ccc(F)cc2)o1	none
CCOC(=O)CC(=O)NC(C)(C)Cc1ccc(O)cc1	none
O=C(N/N=C/c1cc(Br)ccc1O)c1cc(-c2ccc3ccccc3c2)n[nH]1	none
CC(=O)NC(NC(=S)Nc1cccc(Cl)c1)C(Cl)(Cl)Cl (centres undefined)	none
Cc1ccc(CN2CCN(N=Cc3ccc(N(C)C)cc3)CC2)c(C)c1	none
CCOC(=O)c1ccc(N=CC2=C(O)c3ccccc3C2=O)cc1	none
COc1cccc(CN2CCN(Cc3ccccn3)CC2)c1	none
CC(C)CC(=O)NC(NC(=S)Nc1cccc(Cl)c1)C(Cl)(Cl)Cl (centres undefined)	none
c1ccc(-n2nnnc2SCc2cccc(CSc3nnnn3-c3ccccc3)n2)cc1	none
CCOC(=O)c1c(NC(=O)COc2ccc(Cl)cc2)sc(C(=O)Nc2ccccc2F)c1C	none
O=C1NN(c2ccc(Cl)c(Cl)c2)C(=O)/C1=C/c1cc([N+](=O)[O-])ccc1O	none
CCOc1cc(/C=N/n2cnnc2)ccc1OCCOc1ccc(C)cc1	none
CCC(C(=O)Nc1ccc(Br)cc1)c1ccccc1 (centres undefined)	none
C=CCOC(=O)C1=C(C)N(CC)C(=O)NC1c1cc(Br)c(O)c(OC)c1 (centres undefined)	none
C=CCOc1ccc(Cl)cc1/C=C1/C(=N)N2N=C(CCC)SC2=NC1=O	VHR inh color 108
CSc1ccc(/C=C(/NC(=O)c2ccccc2)C(=O)NCCCO)cc1	none
CC1=C(C(=O)OCCCc2ccccc2)C(c2ccc(Cl)c(Cl)c2)CC(=O)N1 (centres undefined)	VHR inh color 100
CCOc1cc(/C=N\n2cnnc2)ccc1OCCOCCOc1ccc(C)cc1	none
O=C(O)C1Nc2c(Cl)cc(Cl)cc2C2C=CCC12 (centres undefined)	VHR inh color 97
O=C(O)C1C2C=CC(C3CC23)C1C(=O)Nc1ccccc1Cl (centres undefined)	none
N#Cc1c(-c2cccc(Br)c2)c(C#N)c2nc3ccccc3n2c1N	none
CC(=O)c1cccc(NC(=O)c2cccc(OCc3ccccc3)c2)c1	VHR inh color 112
Cc1ccc(O)c(N2C(=O)c3ccc(C(=O)c4cccc([N+](=O)[O-])c4)cc3C2=O)c1	none
c1ccc(Nc2nc(-c3ccncc3)cs2)cc1	none
CC1=CC(=NS(=O)(=O)c2ccc(C)cc2)C=C(C)C1=O	none
O=C(O)C12C3CCCC1C32c1ccccc1 (centres undefined)	none
C=CCN1C(=O)/C(=C\c2ccc(OCC(=O)O)c(OC)c2)C(=O)NC1=S	none
CCOc1ccc(Nc2nc(O)c(C3=c4cc(Br)ccc4=NC3=O)s2)cc1	none
Cc1cc(C)c(COCCOCc2c(C)cc(C)c(/C=N/O)c2C)c(C)c1/C=N/O	none
O=C1CC(=O)N(c2cccc(Cl)c2)N1	VHR inh color 75
O=C1NN(c2ccc(Cl)c(Cl)c2)C(=O)/C1=C/c1cccc([N+](=O)[O-])c1	VHR inh color 78
O=C1C=CC(=O)c2c1c(-c1ccccc1)nn2-c1ccccc1	VHR inh color 86.0
O=C1c2ccccc2C(=O)N1CCS(=O)(=O)NC12CC3CC(CC(C3)C1)C2	none
O=C1N=c2ccccc2=C1c1sc(Nc2ccc(O)cc2)nc1O	VHR inh color 57.8
